Reference: PubChem BioAssay (NCI)
Compounds without any hit were thinned out: in the full panel of roughly 83,000, 20% have a hit.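 Cells were grown in 96-well plates and exposed to the test compound at a single concentration for 48 hours; results are reported as percent growth, with values below 10 considered active.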 Calls of active or inactive are those of the source.

Key:
Test in all cases: NCI-60 one-dose screen, 48 h (100 = growth as untreated, 0 = no growth, -100 = all killed)
DU-145 prostate = settings: 10 µM unless noted
K-562 leukemia = settings: 10 µM unless noted
MALME-3M melanoma = settings: 10 µM unless noted
MDA-MB-231 breast = settings: 10 µM unless noted
SF-268 CNS = settings: 10 µM unless noted
SF-295 CNS = settings: 10 µM unless noted
SF-539 CNS = settings: 10 µM unless noted
UACC-257 melanoma = settings: 10 µM unless noted
M14 melanoma = settings: 10 µM unless noted
HCT-15 colon = settings: 10 µM unless noted
HT29 colon = settings: 10 µM unless noted
SNB-75 CNS = settings: 10 µM unless noted
SNB-19 CNS = settings: 10 µM unless noted
U251 CNS = settings: 10 µM unless noted
PC-3 prostate = settings: 10 µM unless noted
SK-MEL-5 melanoma = settings: 10 µM unless noted
UACC-62 melanoma = settings: 10 µM unless noted
LOX IMVI melanoma = settings: 10 µM
SK-MEL-28 melanoma = settings: 10 µM unless noted
RXF 393 renal = settings: 10 µM unless noted

Measured: growth

O=C(c1ccc(Cl)cc1)N1CCCCC1
inactive: DU-145 prostate 115% | K-562 leukemia 97.2% | MALME-3M melanoma 109% | MDA-MB-231 breast 94.4% | SF-268 CNS 104% | SF-295 CNS 99.2% | SF-539 CNS 98.5% | UACC-257 melanoma 94% | M14 melanoma 104% | HCT-15 colon 98.5% | HT29 colon 101% | SNB-75 CNS 88.5% | SNB-19 CNS 93.7% | U251 CNS 94.7% | PC-3 prostate 97.8% | SK-MEL-5 melanoma 100% | UACC-62 melanoma 95% | LOX IMVI melanoma 97.6% | SK-MEL-28 melanoma 101%

NC(CCl)=NCC12CC3CC(CC(C3)C1)C2
inactive: MALME-3M melanoma 25.4% | SF-295 CNS 26.4% | SNB-75 CNS 13.2% | SNB-19 CNS 22.2% | UACC-62 melanoma 32.7% | SK-MEL-28 melanoma 55.3%
active: DU-145 prostate -42.7% | K-562 leukemia -15.1% | MDA-MB-231 breast -15.8% | SF-268 CNS -3.73% | SF-539 CNS -11% | UACC-257 melanoma -71.2% | M14 melanoma -61.3% | HCT-15 colon 9.53% | HT29 colon -13.6% | PC-3 prostate 7.42% | SK-MEL-5 melanoma 5.92% | LOX IMVI melanoma -33.6%

O=C(NC1CCCCC1)c1ccc(Cl)cc1
inactive: DU-145 prostate 103% | K-562 leukemia 96.5% | MALME-3M melanoma 106% | MDA-MB-231 breast 113% | SF-268 CNS 97.1% | SF-295 CNS 105% | SF-539 CNS 104% | UACC-257 melanoma 105% | M14 melanoma 105% | HCT-15 colon 108% | HT29 colon 101% | SNB-75 CNS 90% | SNB-19 CNS 101% | U251 CNS 98.6% | PC-3 prostate 102% | SK-MEL-5 melanoma 101% | UACC-62 melanoma 97.6% | LOX IMVI melanoma 97.4% | SK-MEL-28 melanoma 112%

CC(C)NC(=O)OCc1c(COC(=O)NC(C)C)c(-c2ccc(Cl)cc2)n2c1CCC2
inactive: DU-145 prostate 15% | K-562 leukemia 58.4% | MALME-3M melanoma 59.3% | MDA-MB-231 breast 65.8% | SF-268 CNS 31% | SF-295 CNS 20.8% | SF-539 CNS 16.3% | UACC-257 melanoma 88.8% | M14 melanoma 33.2% | HCT-15 colon 58.4% | HT29 colon 56% | SNB-75 CNS 34.1% | SNB-19 CNS 57.9% | U251 CNS 49% | PC-3 prostate 68.2% | SK-MEL-5 melanoma 68.1% | LOX IMVI melanoma 30.5% | SK-MEL-28 melanoma 84.7%

CC(C)=CCC[C@@H](C)[C@H]1CC[C@@]2(C)C3=C(CC[C@]12C)[C@@]1(C)CC[C@H](O)C(C)(C)[C@@H]1CC3
inactive: DU-145 prostate 126% | K-562 leukemia 91.2% | MALME-3M melanoma 110% | MDA-MB-231 breast 112% | RXF 393 renal 95.9% | SF-268 CNS 117% | SF-539 CNS 101% | UACC-257 melanoma 121% | M14 melanoma 108% | HCT-15 colon 97.9% | HT29 colon 90.1% | SNB-75 CNS 92.7% | SNB-19 CNS 105% | U251 CNS 99.2% | PC-3 prostate 101% | SK-MEL-5 melanoma 104% | UACC-62 melanoma 101% | LOX IMVI melanoma 103% | SK-MEL-28 melanoma 104%

NNc1ncnc2c1ncn2C1OC(CO)C(O)C1O (stereo not drawn)
inactive: DU-145 prostate 19.3% | K-562 leukemia 30.4% | MALME-3M melanoma 122% | MDA-MB-231 breast 10.7% | SF-268 CNS 50.3% | SF-295 CNS 38.7% | SF-539 CNS 90.9% | UACC-257 melanoma 84.9% | M14 melanoma 31.6% | HCT-15 colon 11.2% | SNB-75 CNS 94.2% | SNB-19 CNS 57.8% | PC-3 prostate 32.3% | SK-MEL-5 melanoma 88.4% | UACC-62 melanoma 60.5% | LOX IMVI melanoma 32.6% | SK-MEL-28 melanoma 88.8%
active: HT29 colon 9.12%

Nc1cc(N)ncn1
inactive: DU-145 prostate 110% | K-562 leukemia 91.3% | MALME-3M melanoma 106% | MDA-MB-231 breast 96.1% | SF-268 CNS 102% | SF-295 CNS 104% | SF-539 CNS 99.2% | UACC-257 melanoma 112% | M14 melanoma 97.2% | HCT-15 colon 102% | HT29 colon 104% | SNB-75 CNS 88.9% | SNB-19 CNS 96.1% | U251 CNS 104% | PC-3 prostate 97.7% | SK-MEL-5 melanoma 98.3% | UACC-62 melanoma 99.6% | LOX IMVI melanoma 98.4% | SK-MEL-28 melanoma 98.9%

Cc1ccnc(Nc2nc3ccccc3[nH]2)n1
inactive: DU-145 prostate 123% | K-562 leukemia 97.8% | MALME-3M melanoma 104% | MDA-MB-231 breast 109% | RXF 393 renal 116% | SF-295 CNS 102% | SF-539 CNS 98% | UACC-257 melanoma 105% | HCT-15 colon 101% | SNB-75 CNS 109% | SNB-19 CNS 112% | U251 CNS 103% | PC-3 prostate 101% | SK-MEL-5 melanoma 105% | UACC-62 melanoma 113% | LOX IMVI melanoma 97.9% | SK-MEL-28 melanoma 115%

Cc1ccc(NC(=S)N2CCOCC2)cc1C
inactive: DU-145 prostate 109% | K-562 leukemia 95.4% | MALME-3M melanoma 93.8% | MDA-MB-231 breast 99.9% | SF-268 CNS 110% | SF-295 CNS 96.2% | SF-539 CNS 103% | UACC-257 melanoma 93.5% | M14 melanoma 93.1% | HCT-15 colon 86.2% | HT29 colon 114% | SNB-75 CNS 106% | SNB-19 CNS 94.5% | PC-3 prostate 104% | SK-MEL-5 melanoma 96.5% | UACC-62 melanoma 94% | LOX IMVI melanoma 82.3% | SK-MEL-28 melanoma 111%

COc1cc2c(c(OC)c1OC)-c1ccc(SC)c(=O)cc1[C@@H](NC1OC(CO)C(O)C(O)C1O)CC2 (stereo partly drawn)
inactive: MALME-3M melanoma 54.6% | SF-268 CNS 22.7% | UACC-257 melanoma 50.5% | M14 melanoma 11.3% | HCT-15 colon 14.8% | SNB-75 CNS 24.9% | SNB-19 CNS 71.5% | PC-3 prostate 15.7% | UACC-62 melanoma 43.3% | LOX IMVI melanoma 22.3% | SK-MEL-28 melanoma 61.1%
active: DU-145 prostate 6.12% | K-562 leukemia 4.19% | MDA-MB-231 breast 7.41% | SF-295 CNS -35.8% | SF-539 CNS 1.24% | HT29 colon 0.658% | SK-MEL-5 melanoma -18.3%

O=S(=O)(O)c1cccnc1
inactive: DU-145 prostate 122% | K-562 leukemia 105% | MALME-3M melanoma 90.1% | MDA-MB-231 breast 103% | SF-268 CNS 103% | SF-295 CNS 108% | SF-539 CNS 95.8% | UACC-257 melanoma 123% | M14 melanoma 140% | HCT-15 colon 114% | HT29 colon 117% | SNB-75 CNS 79.5% | SNB-19 CNS 96% | PC-3 prostate 102% | SK-MEL-5 melanoma 103% | LOX IMVI melanoma 108% | SK-MEL-28 melanoma 114%

NNc1ncnc2nc[nH]c12
inactive: DU-145 prostate 36.6% | K-562 leukemia 48.4% | MALME-3M melanoma 120% | MDA-MB-231 breast 14.9% | SF-268 CNS 83.7% | SF-295 CNS 45.9% | SF-539 CNS 101% | UACC-257 melanoma 45.1% | M14 melanoma 48% | HCT-15 colon 44.1% | HT29 colon 53.7% | SNB-75 CNS 89.3% | SNB-19 CNS 96% | U251 CNS 72.2% | PC-3 prostate 63% | SK-MEL-5 melanoma 71.9% | UACC-62 melanoma 18.7% | LOX IMVI melanoma 30.9% | SK-MEL-28 melanoma 105%

COc1ccc(Br)c(C=O)c1
inactive: DU-145 prostate 88.1% | K-562 leukemia 11.6% | MALME-3M melanoma 66.2% | RXF 393 renal 80.1% | SF-268 CNS 60.8% | SF-295 CNS 65.7% | SF-539 CNS 30.5% | UACC-257 melanoma 79.7% | M14 melanoma 46.1% | HCT-15 colon 26.8% | HT29 colon 76.3% | SNB-75 CNS 54.8% | SNB-19 CNS 74.8% | U251 CNS 39.1% | PC-3 prostate 71.7% | SK-MEL-5 melanoma 81.8% | UACC-62 melanoma 63.8% | SK-MEL-28 melanoma 86%

Cc1ccc(NCN2C(=O)c3ccccc3C2=O)c(C)n1
inactive: DU-145 prostate 107% | K-562 leukemia 108% | MDA-MB-231 breast 115% | RXF 393 renal 114% | SF-268 CNS 105% | SF-295 CNS 106% | SF-539 CNS 116% | UACC-257 melanoma 105% | M14 melanoma 97.6% | HCT-15 colon 115% | HT29 colon 104% | SNB-75 CNS 116% | SNB-19 CNS 113% | U251 CNS 103% | PC-3 prostate 101% | SK-MEL-5 melanoma 100% | UACC-62 melanoma 109% | LOX IMVI melanoma 104% | SK-MEL-28 melanoma 116%

CC(CC(CCC(=O)O)(c1ccccc1)c1ccccc1)N(C)C (stereo not drawn)
inactive: DU-145 prostate 115% | K-562 leukemia 103% | MALME-3M melanoma 109% | RXF 393 renal 105% | SF-268 CNS 102% | SF-295 CNS 93% | SF-539 CNS 95.1% | UACC-257 melanoma 88.9% | M14 melanoma 95% | HCT-15 colon 95.6% | HT29 colon 105% | SNB-75 CNS 99.6% | SNB-19 CNS 110% | U251 CNS 92.3% | PC-3 prostate 103% | SK-MEL-5 melanoma 95.5% | UACC-62 melanoma 103% | LOX IMVI melanoma 98.8% | SK-MEL-28 melanoma 104%

C/C(=N\N=C(/C)c1cccc([N+](=O)[O-])c1)c1cccc([N+](=O)[O-])c1
active: M14 melanoma -36.5%
inactive: DU-145 prostate 95.3% | K-562 leukemia 98.3% | MALME-3M melanoma 85% | RXF 393 renal 93.9% | SF-268 CNS 80.2% | SF-295 CNS 95.8% | SF-539 CNS 93.4% | UACC-257 melanoma 87.6% | HCT-15 colon 100% | HT29 colon 87.9% | SNB-75 CNS 83.8% | U251 CNS 91.1% | PC-3 prostate 86.7% | SK-MEL-5 melanoma 94.3% | UACC-62 melanoma 93.2% | LOX IMVI melanoma 91.6% | SK-MEL-28 melanoma 101%
